Compounds without any hit were thinned out: in the full panel of roughly 79,000, 15% have a hit. Unmarked numbers belong to inactive results. Calls of active or inactive are those of the source. Rule as the data show it: active = growth inhibition above about 70%; inactive = the rest.
Assays:
[1] = NCI Yeast Anticancer Drug Screen. Data for the rad50 strain (AID 155);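 also: 0% = growth of vehicle-only cultures of the same strain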; settings: S. cerevisiae rad50 strain growth inhibition, hits give high values
Outline: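 Inhibition values express reduced yeast growth in compound-treated cultures relative to vehicle-treated controls.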

[2] = NCI Yeast Anticancer Drug Screen. Data for the mec2-1 strain (AID 157); settings: S. cerevisiae mec2-1 strain, hits give high values
Outline: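 Strain: mec2-1 (DNA repair/cell cycle alteration). Compound exposure, then growth measured; inhibition expressed relative to vehicle.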

[3] = NCI Yeast Anticancer Drug Screen. Data for the sgs1 mgt1 strain (AID 161);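 also: 0% = growth of cultures given vehicle only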; settings: S. cerevisiae sgs1 mgt1 strain, hits give high values
Outline: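 Test agents were incubated with a DNA-repair-mutant yeast strain. Growth was then read and compared against vehicle-treated controls.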

[4] = NCI Yeast Anticancer Drug Screen. Data for the cln2 rad14 strain (AID 165);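 also: 0% = growth equal to vehicle treated cultures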; settings: S. cerevisiae cln2 rad14 strain, hits give high values
Outline: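 Compounds are applied to the cln2 rad14 yeast strain, and growth is then compared with that of vehicle-treated cultures to give inhibition.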

[5] = NCI Yeast Anticancer Drug Screen. Data for the bub3 strain (AID 167); settings: S. cerevisiae bub3 mutant strain, hits give high values
Outline: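 Steps: expose the mutant yeast strain to compound; grow alongside vehicle-treated cultures; measure growth; express inhibition against the vehicle cultures.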

[6] = NCI Yeast Anticancer Drug Screen. Data for the mlh1 rad18 strain (AID 175); settings: S. cerevisiae mlh1 rad18 strain growth inhibition, hits give high values
Outline: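 Read-out is yeast growth inhibition, calculated against vehicle-only controls. The compound was applied to a strain engineered with DNA damage repair alterations.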

[7] = at 5.0 µM (retest, dose inferred, filed as 0.5)
[8] = at 50.0 µM (retest, dose inferred, filed as 5.0)

Row | SMILES | growth inhibition [1, 7] | growth inhibition [1, 8] | growth inhibition ([1]; at 50.0 µM) | growth inhibition [2, 7] | growth inhibition [2, 8] | growth inhibition ([2]; at 50.0 µM) | growth inhibition [3, 7] | growth inhibition [3, 8] | growth inhibition ([3]; at 50.0 µM) | growth inhibition [4, 7] | growth inhibition [4, 8] | growth inhibition ([4]; at 50.0 µM) | growth inhibition [5, 7] | growth inhibition [5, 8] | growth inhibition ([5]; at 50.0 µM) | growth inhibition [6, 7] | growth inhibition [6, 8] | growth inhibition ([6]; at 50.0 µM)
1 | COc1cc(/C=C(\C)[N+](=O)[O-])cc(Br)c1O | 0% | 61% | 86.7% (active) | 1% | 82% (active) | 90.8% (active) | 8% | 91% (active) | 91% (active) | 3% | 43% | 53.5% | -3% | 54% | 93% (active) | 2% | 81% (active) | 98.7% (active)
2 | [Cl][Hg][c]1ccc(Cl)s1 | 99% (active) | 99% (active) | 99.2% (active) | 100% (active) | 99% (active) | 99.2% (active) | 100% (active) | 100% (active) | 99% (active) | 99% (active) | 99% (active) | 99% (active) | 100% (active) | 100% (active) | 99.3% (active) | 99% (active) | 99% (active) | 98.6% (active)
3 | Clc1ccccc1C#[C][Hg][C]#Cc1ccccc1Cl | 3% | 34% | 0.25% | 3% | 94% (active) | 5.95% | 4% | 95% (active) | 19.9% | 1% | 29% | -4.95% | -3% | 92% (active) | -9.2% | 5% | 76% (active) | 19.4%
4 | O=C(N/N=C(/CCN1CCCC1)CC(c1ccccc1)c1c(O)c2ccccc2oc1=O)c1ccncc1 (configuration not stated) | 15% | 15% | 83.3% (active) | -4% | -4% | 80% (active) | -1% | -1% | 85.1% (active) | -1% | -1% | 82.3% (active) | 0% | 0% | 81.3% (active) | 14% | 14% | 81.2% (active)
5 | CCOC(=O)c1ccc(NP(=O)(Oc2ccccc2)Oc2ccccc2)cc1 | -4% | 49% | 64.8% | 18% | 75% (active) | 52.9% | -18% | 66% | 64.7% | -10% | 56% | 69.2% | -6% | 89% (active) | 59.5% | 24% | 88% (active) | 77.8% (active)
6 | COc1cc(/C=C(/C)[N+](=O)[O-])c([N+](=O)[O-])cc1OC | 29% | 75% (active) | 88.3% (active) | 2% | 33% | 85.5% (active) | 14% | 65% | 71.7% (active) | 3% | 29% | 14.8% | 0% | 54% | 67% | 10% | 35% | 71.7% (active)
7 | COC(=O)c1ccc([As]=O)cc1N (configuration not stated) | 2% | 6% | 98.7% (active) | 1% | 4% | 99.5% (active) | -1% | 4% | 99.3% (active) | -2% | -6% | 98.5% (active) | 3% | 2% | 98.8% (active) | 2% | 7% | 99% (active)
8 | N#CN(Cc1ccccc1)C(c1ccccc1)(c1ccccc1)c1ccccc1.[I][Sn]([c]1ccccc1)([c]1ccccc1)[c]1ccccc1 | 99% (active) | 96% (active) | 98.8% (active) | 100% (active) | 98% (active) | 98.8% (active) | 100% (active) | 98% (active) | 99.5% (active) | 99% (active) | 94% (active) | 98.2% (active) | 99% (active) | 95% (active) | 97.7% (active) | 99% (active) | 96% (active) | 97% (active)
9 | COCC(C#N)NC1CC(OC2CC(O)(C(=O)CO)Cc3c(O)c4c(c(O)c32)C(=O)c2c(OC)cccc2C4=O)OC(C)C1O (configuration not stated) | 63% | 97% (active) | 91.3% (active) | 29% | 98% (active) | 89% (active) | 52% | 98% (active) | 90.2% (active) | 39% | 96% (active) | 88.7% (active) | 43% | 98% (active) | 92.1% (active) | 44% | 97% (active) | 89.8% (active)
10 | CC(C)=CCC/C(C)=C/CC/C(C)=C/Cc1c(O)c2ccccc2oc1=O | 16% | 94% (active) | 89% (active) | 5% | 97% (active) | 91.5% (active) | 7% | 95% (active) | 89.7% (active) | 29% | 96% (active) | 89.2% (active) | -11% | 95% (active) | 88.3% (active) | -21% | 98% (active) | 89.2% (active)
11 | CN1CCOC12CCC1(C)C(CCC3C4CCC(O)C4(C)CCC31)C2 (configuration not stated) | -11% | -5% | 77.5% (active) | -14% | -8% | 5.8% | -7% | 9% | 58% | 1% | 8% | -6.75% | -22% | -9% | 4.75% | -12% | -12% | 71.8% (active)
12 | CC(=O)Nc1ccccc1[As](OC(C)=O)c1ccccc1 (configuration not stated) | 18% | 97% (active) | 99.3% (active) | 11% | 99% (active) | 99.4% (active) | 28% | 98% (active) | 99.5% (active) | 99% (active) | 84% (active) | 98.7% (active) | -3% | 99% (active) | 99.5% (active) | 29% | 98% (active) | 99% (active)
13 | COC1CC2C=C(C)/C=C/C=C/C(=O)NC(c3ccccc3)C/C=C/CCC(O)CC(=O)C2=C1O (configuration not stated) | 97% (active) | 99% (active) | 91.5% (active) | 98% (active) | 99% (active) | 92.8% (active) | 99% (active) | 99% (active) | 92.5% (active) | 98% (active) | 99% (active) | 91.3% (active) | 99% (active) | 99% (active) | 88.7% (active) | 98% (active) | 99% (active) | 91.7% (active)
14 | Cc1cc(N(CCCl)CCCl)ccc1C=Nc1ccc(-c2csc(Cc3ccccc3)n2)c(Cl)c1 | 5% | 89% (active) | 92.7% (active) | -7% | 96% (active) | 94.5% (active) | 2% | 97% (active) | 94.2% (active) | -18% | 91% (active) | 91.1% (active) | 6% | 94% (active) | 89.2% (active) | -17% | 94% (active) | 93.7% (active)
15 | C(=P(c1ccccc1)(c1ccccc1)c1ccccc1)[P+](c1ccccc1)(c1ccccc1)c1ccccc1.[Cl][Fe]([Cl])([Cl])[Br] | 98% (active) | 99% (active) | 99.5% (active) | 98% (active) | 99% (active) | 99.5% (active) | 99% (active) | 99% (active) | 99.5% (active) | 98% (active) | 99% (active) | 99.2% (active) | 98% (active) | 99% (active) | 99.5% (active) | 99% (active) | 99% (active) | 99.4% (active)
16 | COc1ccccc1[As]=[As]c1ccccc1OC (configuration not stated) | 30% | 99% (active) | 99.5% (active) | 20% | 99% (active) | 99.5% (active) | 48% | 99% (active) | 99.4% (active) | 34% | 99% (active) | 98.3% (active) | 85% (active) | 99% (active) | 99.3% (active) | 75% (active) | 99% (active) | 99.3% (active)
17 | O=c1[nH]c2ccccc2n1C1CCN(CCCC(c2ccc(F)cc2)c2ccc(F)cc2)CC1 | -10% | 34% | -14.8% | 12% | 11% | -11.4% | 4% | 83% (active) | 48.7% | -7% | -4% | -24% | -2% | 10% | 72.9% (active) | 14% | 92% (active) | 63.8%
18 | COc1ccccc1C(Cc1ccc(N2C(N)=NC(N)=NC2(C)C)cc1)C(=O)Nc1ccc(S(=O)(=O)F)cc1 (configuration not stated) | 3% | 15% | 90.1% (active) | 12% | 2% | 95% (active) | 1% | 22% | 99.2% (active) | -2% | -5% | 55.4% | -3% | -4% | 98.8% (active) | 2% | 18% | 99% (active)
19 | O=C(CBr)Nc1ccc(Cl)cc1 | 99% (active) | 99% (active) | 98.8% (active) | 99% (active) | 99% (active) | 99.3% (active) | 99% (active) | 99% (active) | 99.6% (active) | 98% (active) | 99% (active) | 98.7% (active) | 98% (active) | 99% (active) | 99.4% (active) | 98% (active) | 98% (active) | 99.2% (active)

Source: PubChem BioAssay (NCI)
